# Several values for one entry are separate records, joined by “and”; a condition that tells them apart may be missing. Identical values can stand only once. Inconclusive results are not listed. Activity calls are given as the source filed them.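 Rule for the calls, unless noted: active = normalized viability below 100% at a tested concentration; inactive = the rest.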
# Tests used:
# [1] = growth inhibition of DIPG glioma cells, dose response, cell-based, SU-DIPG-XVII, MIPE5.0, CellTiter-Glo, qHTS (AID 1347060; cut-off not given, nearly all actives have AC50 up to about 26 µM;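 for AC50: cells exposed to compound for 48 hours before viability readout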); details: SU-DIPG-XVII viability, CellTiter-Glo ATP luminescence
# [2] = growth inhibition of DIPG glioma cells, dose response, cell-based, SU-DIPG-XIII, MIPE4.0, CellTiter-Glo, qHTS (AID 1347061; cut-off not given, nearly all actives have AC50 up to about 37 µM;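 note: cells exposed to compound for 48 hours before readout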); details: SU-DIPG-XIII viability, CellTiter-Glo ATP luminescence
# [3] = growth inhibition of DIPG glioma cells, dose response, cell-based, JHH-DIPG-1, MIPE4.0, CellTiter-Glo, qHTS (AID 1347062; cut-off not given, nearly all actives have AC50 up to about 27 µM;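 for AC50: cells exposed to compound for two days before readout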); details: JHH-DIPG-1 viability, CellTiter-Glo ATP luminescence
# [4] = growth inhibition of DIPG glioma cells, dose response, cell-based, SU-DIPG-IV, MIPE4.0, CellTiter-Glo, qHTS (AID 1347063; cut-off not given, nearly all actives have AC50 up to about 30 µM;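 note: compound exposure lasted 48 hours before the viability readout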); details: SU-DIPG-IV viability, CellTiter-Glo ATP luminescence
# [5] = growth inhibition of DIPG glioma cells, dose response, cell-based, SU-DIPG-XIII, MIPE5.0, CellTiter-Glo, qHTS (AID 1347064; cut-off not given, nearly all actives have AC50 up to about 23 µM;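 for AC50: cells exposed to compound for 48 hours before the viability read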); details: SU-DIPG-XIII viability, CellTiter-Glo ATP luminescence
# [6] = viability loss in pontine glioma line – cell-based, SU-DIPG-XXV, MIPE5.0, CellTiter-Glo, qHTS, dose response (AID 1347065; cut-off not given, nearly all actives have AC50 up to about 26 µM;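 note: cells exposed to compound for 48 hours before ATP readout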); details: CellTiter-Glo ATP luminescence
# [7] = SU-DIPG-VI glioma cell viability, MIPE4.0 library, CellTiter-Glo luminescence, qHTS (AID 1347066; cut-off not given, nearly all actives have AC50 up to about 30 µM;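 note: cells exposed to compound for 48 hours before readout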); details: CellTiter-Glo ATP luminescence
# [8] = JHH-DIPG-1 glioma cell viability, MIPE5.0 library, CellTiter-Glo luminescence, qHTS (AID 1347067; cut-off not given, nearly all actives have AC50 up to about 26 µM;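 note: cells exposed to compound for 48 hours before readout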); details: JHH-DIPG-1 glioma viability, CellTiter-Glo ATP luminescence
# [9] = sensitizers of A549 cells to miR-34 induction, primary screen, imaging, A549 dox-inducible miR-34, nuclei and caspase counts (AID 1347080;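 active = compounds whose cell count with miR-34 switched on is under 0.7 times the count with it off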); details: A549 miR-34 inducible, Hoechst nuclei count, 48 h
# [10] = survival rescue of mitochondrial mutant cells in low glucose, primary screen, MELAS cybrids, Rieske KO mouse fibroblasts, CellTiter-Glo (AID 1508586;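 active = mean z-score across replicates of 1.96 or higher in either the MELAS or the Rieske mutant cell line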;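 note: z relative to plate mean and SD of compound and empty wells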)
# [11] = modifiers of HSF1 nuclear foci, imaging, Selleck Cancer Library (AID 1347162; in the data active = plate-normalised HSF1 focus index below about 0.46); details: human cells, at 10 µM; SSMD: measured here: HSF1 foci SSMD mean; cell count: measured here: cell number; plate-normalised HSF1 focus index: stronger effect = lower value
# [12] = ovarian cancer cell viability with rucaparib, profiling panel, oncology-focused library, rucaparib conditional (AID 1508598); details: patient-derived ovarian cancer cells, CellTiter-Glo viability, 144 h, stronger effect = lower value
# [13] = stronger effect = lower value, cell number ratio, induced over uninduced
# [14] = measured here: relative caspase fold change +Dox/-Dox
# [15] = measured here: total cells with miR-34 induction, stronger effect = lower value
# [16] = measured here: total cells without miR-34 induction
# [17] = MELAS cybrid survival, CellTiter-Glo 48 h, stronger effect = higher value
# [18] = Rieske KO mouse fibroblast survival, CellTiter-Glo 72 h
structure (smiles),measurement,setting,value
COc1ccc(-n2nc(C(N)=O)c3c2C(=O)N(c2ccc(N4CCCCC4=O)cc2)CC3)cc1,outcome,[1],inactive
same,outcome,[2],inactive
same,outcome,[3],inactive
same,outcome,[4],inactive
same,outcome,[5],inactive
same,outcome,[6],inactive
same,outcome,[7],inactive
same,outcome,[8],inactive
same,fold change,[9]; [13],0.908 (inactive)
same,fold change,[9]; [14],0.921
same,cell count,[9]; [15],8080
same,cell count,[9]; [16],8900
same,z-score,[10]; [17],-0.515 (inactive)
same,z-score,[10]; [18],-0.309
Oc1cccc(-c2nc(N3CCOCC3)c3oc4ncccc4c3n2)c1,AC50,[1],525 nM (active)
same,AC50,[2],1210 nM (active)
same,AC50,[3],215 nM (active)
same,AC50,[4],42.9 nM (active)
same,AC50,[5],332 nM (active)
same,AC50,[6],186 nM (active)
same,AC50,[7],3820 nM (active)
same,AC50,[8],5250 nM (active)
same,fold change,[9]; [13],1.06 (inactive) and 0.903 (inactive)
same,fold change,[9]; [14],0.551 and 1.05
same,cell count,[9]; [15],2320 and 1430
same,cell count,[9]; [16],2190 and 1580
same,SSMD,[11],-4.03
same,cell count,[11],7310
same,plate-normalised HSF1 focus index,[11],0.749 (inactive)
same,z-score,[10]; [17],2.46 (active)
same,z-score,[10]; [18],-0.00105
same,viability,"[12]; at 0.000305 µM, OCI-C5x cells, with rucaparib 10 µM, 100% = cells with rucaparib alone",109% (inactive)
same,viability,"[12]; at 0.000305 µM, OCI-C5x cells, without rucaparib",110% (inactive)
same,viability,"[12]; at 0.000305 µM, OCI-P5x cells, with rucaparib 20 µM, 100% = cells with rucaparib alone",120% (inactive)
same,viability,"[12]; at 0.000305 µM, OCI-P5x cells, without rucaparib",103% (inactive)
same,viability,"[12]; at 0.00122 µM, OCI-C5x cells, with rucaparib 10 µM, 100% = cells with rucaparib alone",109% (inactive)
same,viability,"[12]; at 0.00122 µM, OCI-C5x cells, without rucaparib",104% (inactive)
same,viability,"[12]; at 0.00122 µM, OCI-P5x cells, with rucaparib 20 µM, 100% = cells with rucaparib alone",117% (inactive)
same,viability,"[12]; at 0.00122 µM, OCI-P5x cells, without rucaparib",98.5% (active)
same,viability,"[12]; at 0.00488 µM, OCI-C5x cells, with rucaparib 10 µM, 100% = cells with rucaparib alone",75.7% (active)
same,viability,"[12]; at 0.00488 µM, OCI-C5x cells, without rucaparib",93.3% (active)
same,viability,"[12]; at 0.00488 µM, OCI-P5x cells, with rucaparib 20 µM, 100% = cells with rucaparib alone",106% (inactive)
same,viability,"[12]; at 0.00488 µM, OCI-P5x cells, without rucaparib",103% (inactive)
same,viability,"[12]; at 0.0195 µM, OCI-C5x cells, with rucaparib 10 µM, 100% = cells with rucaparib alone",79.3% (active)
same,viability,"[12]; at 0.0195 µM, OCI-C5x cells, without rucaparib",72.3% (active)
same,viability,"[12]; at 0.0195 µM, OCI-P5x cells, with rucaparib 20 µM, 100% = cells with rucaparib alone",113% (inactive)
same,viability,"[12]; at 0.0195 µM, OCI-P5x cells, without rucaparib",100% (inactive)
same,viability,"[12]; at 0.0781 µM, OCI-C5x cells, with rucaparib 10 µM, 100% = cells with rucaparib alone",103% (inactive)
same,viability,"[12]; at 0.0781 µM, OCI-C5x cells, without rucaparib",107% (inactive)
same,viability,"[12]; at 0.0781 µM, OCI-P5x cells, with rucaparib 20 µM, 100% = cells with rucaparib alone",97.5% (active)
same,viability,"[12]; at 0.0781 µM, OCI-P5x cells, without rucaparib",96.9% (active)
same,viability,"[12]; at 0.313 µM, OCI-C5x cells, with rucaparib 10 µM, 100% = cells with rucaparib alone",123% (inactive)
same,viability,"[12]; at 0.313 µM, OCI-C5x cells, without rucaparib",114% (inactive)
same,viability,"[12]; at 0.313 µM, OCI-P5x cells, with rucaparib 20 µM, 100% = cells with rucaparib alone",73.1% (active)
same,viability,"[12]; at 0.313 µM, OCI-P5x cells, without rucaparib",95.8% (active)
same,viability,"[12]; at 1.25 µM, OCI-C5x cells, with rucaparib 10 µM, 100% = cells with rucaparib alone",78.6% (active)
same,viability,"[12]; at 1.25 µM, OCI-C5x cells, without rucaparib",86.7% (active)
same,viability,"[12]; at 1.25 µM, OCI-P5x cells, with rucaparib 20 µM, 100% = cells with rucaparib alone",45.8% (active)
same,viability,"[12]; at 1.25 µM, OCI-P5x cells, without rucaparib",65.7% (active)
same,viability,"[12]; at 5 µM, OCI-C5x cells, with rucaparib 10 µM, 100% = cells with rucaparib alone",60.3% (active)
same,viability,"[12]; at 5 µM, OCI-C5x cells, without rucaparib",69.5% (active)
same,viability,"[12]; at 5 µM, OCI-P5x cells, with rucaparib 20 µM, 100% = cells with rucaparib alone",40.3% (active)
same,viability,"[12]; at 5 µM, OCI-P5x cells, without rucaparib",48.6% (active)
C[C@@H]1CCN(C(=O)CC#N)C[C@@H]1N(C)c1ncnc2[nH]ccc12,outcome,[1],inactive
same,outcome,[2],inactive
same,outcome,[3],inactive
same,outcome,[4],inactive
same,outcome,[5],inactive
same,outcome,[6],inactive
same,outcome,[7],inactive
same,outcome,[8],inactive
same,SSMD,[11],3.28
same,cell count,[11],7280
same,plate-normalised HSF1 focus index,[11],1.17 (inactive)
